High-throughput results: PubChem, National Center for Advancing Translational Sciences (NCATS)
ELG1 repair inh – qHTS screen for small molecules that inhibit ELG1-dependent DNA repair in human embryonic kidney (HEK293T) cells expressing luciferase-tagged ELG1; HEK293T ELG1-luciferase reporter, luminescence, 16 h; DNA damage induced by 5-fluorouridine; Potency, µM (doses to about 46.1 µM), usual class: inhibitors; 2.3% of 330,000 active; AID 504467, 2011; further: nearly all actives have a fitted effect of over 55% in size
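Quantitative HTS, concentration-response format. 2,000 cells/well co-treated with 5-fluorouridine and compound, 16 hr in 5% CO2 at 37 °C; ONE-Glo luminescence read after 30 min.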
TDP1 block – qHTS Assay for Inhibitors of Tyrosyl-DNA Phosphodiesterase (TDP1); Tyrosyl-DNA phosphodiesterase 1 (Homo sapiens), Q9NUW8; recombinant TDP1, AlphaScreen DNA substrate cleavage; Potency, µM (doses to about 130 µM), usual class: inhibitors; 0.28% of 350,000 active; further: nearly all actives have a fitted effect of over 40% in size
Target sequence (Q9NUW8 whole entry, looked up): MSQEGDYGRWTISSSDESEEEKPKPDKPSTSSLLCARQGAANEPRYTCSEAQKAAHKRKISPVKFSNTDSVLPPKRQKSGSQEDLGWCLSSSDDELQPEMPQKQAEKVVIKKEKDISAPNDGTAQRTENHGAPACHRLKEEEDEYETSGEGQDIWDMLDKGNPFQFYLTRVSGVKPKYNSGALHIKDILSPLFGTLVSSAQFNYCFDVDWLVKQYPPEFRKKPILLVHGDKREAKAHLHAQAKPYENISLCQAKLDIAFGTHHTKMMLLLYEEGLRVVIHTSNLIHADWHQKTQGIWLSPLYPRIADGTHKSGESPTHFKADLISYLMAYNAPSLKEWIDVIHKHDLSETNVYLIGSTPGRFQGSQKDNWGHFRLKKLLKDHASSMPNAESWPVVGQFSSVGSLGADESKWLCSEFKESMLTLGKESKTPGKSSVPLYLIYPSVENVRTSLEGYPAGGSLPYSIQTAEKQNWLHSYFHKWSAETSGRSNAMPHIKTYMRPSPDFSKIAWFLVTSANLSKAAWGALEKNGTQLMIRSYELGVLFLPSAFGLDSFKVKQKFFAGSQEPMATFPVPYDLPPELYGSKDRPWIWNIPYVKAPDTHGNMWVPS
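Signal: AlphaScreen proximity between streptavidin donor and anti-FITC acceptor beads on intact substrate. Reaction: Tdp1 1 nM, substrate 15 nM final, 5 min RT after 15 min compound preincubation.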
IL-1B inflam inh – qHTS for Inhibitors of Inflammasome Signaling: IL-1-beta AlphaLISA Primary Screen. activity change, % at 57.5 µM. 4.7% of 360,000 active. THP-1 LPS/ATP IL-1B secretion, AlphaLISA, 16 h; active compounds read low. AID 743279, 2014; in the data active means activity change below about -50%; inconclusive means mostly about -30% to -49%
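THP-1 cells pretreated 1 hr with compounds (up to 57.5 uM final), then stimulated with LPS (250 ng/mL final) plus ATP (1.25 mM final); secreted IL-1B measured by AlphaLISA after 16 hr, decreased signal indicating inhibition.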
DT40 TDP1 CPT – qHTS for Inhibitors of human tyrosyl-DNA phosphodiesterase 1 (TDP1): qHTS in cells in presence of CPT | chicken DT40 Tdp1-/-;hTDP1 cells + 20 nM CPT, ATP luminescence, 48 h | Potency, µM (top dose mostly 46.2 µM), hits mostly inhibitors | 12% of 420,000 active; further: nearly all actives have a fitted effect of over 55% in size
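Chicken DT40 Tdp1-/- cells stably complemented with human TDP1 were seeded at 400 cells/well in medium containing 20 nM camptothecin, exposed to pin-transferred compounds, and grown at 37 °C for at least 48 hr. Viability was read as ATP luminescence.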
Giardia killer – Small Molecules that selectively kill Giardia lamblia: qHTS; activity change, % at 7.66 µM, hits read low; Giardia lamblia trophozoite viability; 0.15% of 340,000 active; AID 540267, 2011; in the data active means activity change below about -80%; inconclusive means between about -30% and that limit;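 further: parasites exposed to compound for two days anaerobically before the ATP read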
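Giardia lamblia trophozoites (100 cells/well) were incubated with compounds for 48 h at 37 deg C under anaerobic conditions. Viability was read as ATP content by one-step luminescence after 15-30 min at room temperature.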
TDP1 cell noCPT – qHTS for Inhibitors of human tyrosyl-DNA phosphodiesterase 1 (TDP1): qHTS in cells in absence of CPT | AID 686978, 2013 | 15% of 420,000 active | Potency, µM (series often up to 46.2 µM), actives largely listed as inhibitors | DT40 Tdp1-/- hTDP1 cells, no CPT, ATP luminescence, 48 h; further: nearly all actives have a fitted effect of over 55% in size
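Seeded 400 DT40-hTDP1 cells/well (vehicle DMSO, no 20 nM CPT); pinned compounds; ≥48 hr at 37 °C; CellTiter-Glo luminescence as viability measure.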
Numbers stand for hits; . = inactive; ? = inconclusive; / = no result shown. Sampled rows, rich in hits. Any-hit rate of the full collection: about 19%. Unless noted, the call rests on the fitted dose curve; in most records, active means well fitted curve in the direction sought with a large enough effect; inconclusive means small, poorly fitted or top-dose-only effect, or another doubt; inactive means no such curve, though single readings can be large; an effect the other way counts as inactive or inconclusive.

SMILES	ELG1 repair inh	TDP1 block	IL-1B inflam inh	DT40 TDP1 CPT	Giardia killer	TDP1 cell noCPT
O=C(NCCOc1ccccc1)c1ccccc1SCC(=O)N1CCCC1	.	.	.	.	.	.
CC(=O)c1ccc(N2CCN(C(=O)CCS(=O)(=O)c3ccc4c(c3)CCN4C(C)=O)CC2)cc1	?	.	.	21µM	.	?
CCn1cc(CN(C)C(=O)CSc2nc(-c3ccco3)cc(C(F)(F)F)n2)c(C)n1	/	/	.	?	.	23.1µM
CC(=O)Oc1ccccc1N(C(C)=O)S(=O)(=O)c1cccc([N+](=O)[O-])c1	.	/	.	.	.	.
O=C(CC1C(=O)N(c2ccccc2)C(=O)N1CCc1cccs1)Nc1ccc(Cl)cc1 (stereo not drawn)	/	.	/	21µM	/	?
Cc1ccc(Nc2ncnc3c2nc2n3CCCC2)c(Br)c1	/	.	/	?	/	.
O=C(O)c1ccccc1OCCOc1ccccc1C(=O)O	.	.	.	.	.	.
O=C(N/N=C/c1ccco1)c1cc2ccccc2o1	.	.	.	.	.	.
O=C(C[n+]1ccccc1Br)c1ccc(Cl)cc1	/	/	/	?	/	14.1µM
O=[N+]([O-])c1ccc(N2CCN(C(=S)NCc3ccc(Cl)cc3)CC2)cc1	14.6µM	/	/	5.8µM	.	3.66µM
CC(C)CNC(=O)NC(=O)COC(=O)c1ccccc1Sc1ccc(C(F)(F)F)cc1[N+](=O)[O-]	.	.	.	29µM	.	?
Oc1ccc(F)c(CN2CCN(c3ncc(Cc4ccccc4)cn3)CC2)c1	/	/	.	?	/	26µM
C=CCn1c(SCC(=O)NC2CCCC2)nc2scc(-c3ccco3)c2c1=O	?	.	.	?	.	?
COC(=O)c1ccc2nc(-c3ccccc3)c(Cc3ccccc3OC)n2c1	/	/	.	18µM	/	16µM
O=C(c1ccc2[nH]c(=O)c(=O)[nH]c2c1)N1CCc2ccccc21	.	.	.	.	.	.
COc1ccc(C2C(C#N)=C(N)Oc3cc(O)ccc32)cc1 (stereo not drawn)	/	/	?	.	?	.
CCN(C(=O)CN1C(=O)S/C(=C\c2ccc(Cl)cc2)C1=O)C1CCS(=O)(=O)C1 (stereo not drawn)	.	.	.	.	.	.
COc1ccc(-c2csc(NC(=S)NC(=O)c3ccco3)n2)cc1	?	.	.	.	.	.
CCCn1c(=O)c2sccc2n2c(CCCC(=O)NC3CCC(C)CC3)nnc12 (stereo not drawn)	/	.	/	.	/	.
Cc1ccc(C)c(Cn2c(C(C)NC(=O)c3ccccc3)nc3ccccc32)c1 (stereo not drawn)	/	.	/	?	/	21µM
N#Cc1ccccc1/C=N/Nc1nc(-c2ccccc2)c2cc(Cl)ccc2n1	.	.	.	?	.	?
C=CCCC(=O)N1CCCC(Cc2cccc(Cl)c2)(C(=O)OCC)C1 (stereo not drawn)	.	/	-56	?	.	?
Cc1cc(C)cc(N2CCn3c2nc2c3c(=O)n(CCc3ccccc3)c(=O)n2C)c1	/	.	/	.	/	.
O=c1cc(-c2ccccc2)oc2c(O)c(O)ccc12	/	.	/	?	/	?
Cc1ccc2oc(C(=O)Nc3c(C(=O)c4ccc(C)c(F)c4)oc4ccccc34)cc(=O)c2c1	/	.	/	.	/	.
SMILES	ELG1 repair inh	TDP1 block	IL-1B inflam inh	DT40 TDP1 CPT	Giardia killer	TDP1 cell noCPT
CCN(CC)C(=O)CSc1nnc(-c2ccc(S(=O)(=O)N3CCCC3)cc2)o1	.	.	.	.	.	.
O=C(Nc1ccccc1)c1sc2cc(C(F)(F)F)cnc2c1-c1cccs1	.	.	.	13µM	.	12µM
COc1cccc(CNCCSc2nnnn2C)c1OCc1ccc(Cl)cc1	/	.	/	20.6µM	/	?
CCC1(C(=O)OC)CCc2c(cc(OC)c3ccccc23)C1=O (stereo not drawn)	?	.	.	?	.	?
CCCCCc1ccc(C)cc1O	/	/	/	.	/	.
CCN(c1cccc(C)c1)C(CNS(=O)(=O)c1ccccc1)c1ccccc1 (stereo not drawn)	/	.	/	?	/	?
COc1cccc(CNC(=O)CCC2CCCN(C(=O)c3cccnc3SC)C2)c1 (stereo not drawn)	.	.	.	?	.	?
CN(Cc1ccco1)C(=O)CSc1nn2c(=O)c(C(C)(C)C)nnc2s1	.	/	.	.	.	.
CCC(C)n1c(=N)c(C(=O)NCc2ccccc2)cc2c(=O)n3cc(C)ccc3nc21 (stereo not drawn)	/	/	/	?	/	16.4µM
COc1ccccc1NS(=O)(=O)c1cccc(NC(=O)c2nc3nc(C)cc(C)n3n2)c1	?	.	.	23.1µM	.	13µM
O=C(NCc1ccc(OC(F)(F)F)cc1)c1cccc2c1C(=O)c1ccc(N3CCC(Cc4ccccc4)CC3)cc1S2(=O)=O	.	.	.	8.2µM	.	5.2µM
CCC(=O)c1cccc(-c2ccccc2)c1CC	/	/	-69.2	.	.	.
Cc1nn(C)c(Cl)c1NC(=O)OCc1ccc(Cl)cc1Cl	.	.	.	15µM	.	13µM
CN(C)c1ccc(CNc2ccccn2)cc1	?	/	.	.	.	?
Cc1ccc(NC(=S)Nc2ccc(F)cc2)cc1C	?	.	-58	?	.	?
O=C(NCc1cccc(Br)c1)C1CC2Cn3c(nc4ccccc43)C2N1c1ccccc1 (stereo not drawn)	/	/	.	.	.	.
O=C1CC(c2ccccc2)=NN1c1ccccc1	/	/	-82.4	?	.	14.6µM
CC(C)CC(=O)Nc1ccc2nc(SCC(=O)N3CCOCC3)sc2c1	/	.	/	.	/	?
CCC(c1nnnn1Cc1cccs1)N1CCN(c2nc3ccccc3s2)CC1 (stereo not drawn)	?	.	?	?	.	?
Cc1cc(C(=O)NC(C)CCC(C)C)c2ccccc2n1 (stereo not drawn)	.	.	.	.	.	.
CS/C(N)=N/N=C/c1c(O)ccc2ccccc12	?	.	.	?	.	3.66µM
COc1ccc(CN(CC(=O)NCCc2ccccc2)C(=O)CCC(=O)Nc2ccccn2)cc1	?	/	.	.	.	.
COc1cc(N)c(C(=O)c2nccc3cc(OC)c(OC)cc23)cc1OC	.	/	.	.	.	.
N#Cc1c(N)nc2c3c(sc(=N)c2c1N)NC(=O)CC3c1c(F)cccc1Cl (stereo not drawn)	.	.	.	?	.	6.5µM
